Laboratory results reported in PubChem BioAssay (NCATS).
Results filed as inconclusive are left out. Unmarked numbers belong to inactive results. The call rests on the fitted dose curve; in most records, active means well fitted cell-killing curve with a large enough effect; inconclusive means small, poorly fitted or top-dose-only effect, or effect the other way; inactive means no such curve, though single readings can be large or run the other way.

Assay: MultiTox-Fluor Cytotoxicity Assay - LYMP1-002 - Dead Cells (AID 960);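 further: cells exposed to compound for 16 h at 37 °C; 0% = DMSO and 100% = tetraoctylammonium bromide; nearly all actives have a fitted effect of over 60% in size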
Settings: LYMP1-002 lymphoblastoid cells, dead-cell protease fluorescence; series mostly up to 46.1 µM; cytotoxicity (dead cells): at the top concentration
Excerpt: NIH Chemical Genomics Center [NCGC]
NIH Molecular Libraries Screening Centers Network [MLSCN]
National Institutes of Environmental Health Sciences [NIEHS]
National Toxicology Program [NTP]
We have developed a 1536-well cell-based assay for quantitative high throughput screening (qHTS) against a number of cell lines to determine in vitro cytotoxicity of small molecules. This particular assay uses a human lymphoblastoid cell line (LYMP1-002) purchased from Coriell Institute.
NCGC Assay Protocol Summary:
The MultiTox-Fluor Cytotoxicity Assay (Promega) is a homogeneous method to simultaneously measure the relative number of live and dead cells in culture by detecting changes in cell membrane integrity. There are two fluorogenic peptide substrates in the assay reagent. Viable cells are determined when the cell-permeant substrate (GF-AFC) enters the cell and is cleaved by protease from live cells resulting in liberated fluorophore. This live-cell protease activity restricted to viable cells is proportional to cell number. The dead cells are determined by using fluorogenic cell-impermeant peptide substrate (bis-AAF-R110) which cleaved by dead cell proteases leaking from damaged cell membrane.
Using the MultiTox-Fluor Cytotoxicity Assay, the relative number of dead cells was measured in the lymphoblastoid cell line with complete culture medium following compound treatment for 16 hours. The assay was performed in opaque black Kalypsys 1536-well plates. In the screen, tetraoctylammonium bromide was used as positive control. Library compounds were measured for their ability to cause acute toxicity in the cell line, as reflected by an increase in dead cell protease activity, in a concentration-dependent manner. Data were normalized to the controls for basal activity (DMSO only) and 100% stimulation (15 uM tetraoctylammonium bromide). AC50 values were determined from concentration-response data modeled with the standard Hill equation.
qHTS protocol for MultiTox-Fluor Cytotoxicity assay
[Step] [Parameter] [Value] [Description]
1. Reagent; 5 uL; 2500 lymphoblastoid cells/well
2. Time; 5 hr; 37 C incubation
4. Controls; 23 nL; Tetraoctylammonium bromide 6.4pM to 92 uM
5. Time; 16 hr; 37 C incubation
6. Reagent; 5 uL; MuliTox-Fluor Assay reagent
7. Time; 60 min; Room Temperature
8. Detection; dead-cell fluorescence (Ex/Em=485/520); EnVision plate reader
Keywords: cytotoxicity, lymphoblastoid cell line, fluorescence, NTPHTS, NTPHTS_NCGC, NIEHS, EPA, DSSTox, MLSMR, MLSCN, NIH Roadmap, qHTS, NCGC

Compound	cytotoxicity (dead cells)
C=CC=O	2.96%
Nc1ccccc1-c1ccccc1	19.1%
C=CCCC#N	7.5%
C=CC(=O)OCC(C)C	15.9%
C(CCOCC1CO1)COCC1CO1 (stereo not given)	-22.5%
O=[N+]([O-])c1ccc2c3c(cccc13)CC2	2.52%
O=[N+]([O-])CCO	-21.5%
S=c1[nH]c2ccccc2[nH]1	14.5%
ClC(Cl)(Cl)C(Cl)(Cl)Cl	13.9%
CC(C#N)CCC#N (stereo not given)	-2.03%
CC(C)[C@]12CC(=O)[C@H](C)[C@H]1C2	10.8%
C=CC(=O)OCCO	14%
Cc1ccccc1[N+](=O)[O-]	20.3%
Clc1cc(Cl)c(Cl)c(Cl)c1	-7.78%
O=C(Cl)OCc1ccccc1	24.2%
O=[N+]([O-])c1ccc(Cl)c(Cl)c1Cl	-1.32%
N#CCBr	29%
Cc1ccc(N)c(N)c1	-2.78%
CC(C)Br	28.6%
C/C=C/CC#N	18.4%

Compound	cytotoxicity (dead cells)
ClCC(Cl)CCl	-13%
Nc1cccc2ccccc12	13.5%
C=CC(=O)OCC(CC)CCCC (stereo not given)	-2.07%
CN(C)c1ccc(N(C)C)cc1	0.768%
N#C/C=C/C#N	-1.74%
c1ccc(C2CO2)cc1 (stereo not given)	-0.326%
OCCCCO	13.2%
CC(=O)[O-].CC(=O)[O-].CC(=O)[O-].[Cr+3]	7.97%
Oc1cc(Cl)c(Cl)c(Cl)c1	14.6%
Oc1c(Cl)c(Cl)cc(Cl)c1Cl	13.5%
N#CC(O)c1ccccc1 (stereo not given)	-1.88%
Nc1c(Br)cc([N+](=O)[O-])cc1[N+](=O)[O-]	-4.54%
Cc1cc(-c2ccc(N)c(C)c2)ccc1N	32.5%
O=[N+]([O-])c1cc(Cl)c(Cl)c(Cl)c1	-0.353%
CC1CC(=O)O1 (stereo not given)	3.47%
CCCN(CCC)c1c([N+](=O)[O-])cc(C(F)(F)F)cc1[N+](=O)[O-]	-1.14%
[C-]1=CC=CC1.[C-]1=CC=CC1.[Cl-].[Cl-].[Ti+4]	16.5%
C=CCOCC1CO1 (stereo not given)	1.64%
CCCCCCCCCCCOC(=O)c1ccccc1C(=O)OCCCCCCCCCCC	9.67%
Cc1cccc(C)c1N	4.08%
